Compound activity deposited in PubChem by Sanford-Burnham Center for Chemical Genomics.
NadD inh: blocks S. aureus nicotinate mononucleotide adenylyltransferase; hit rate 0.78% among 360,000; purified NadD enzyme, colorimetric absorbance read-out; inhibition, % at 20 µM; AID 602399; in the data active = inhibition above about 26%
TAG inh: reduces triacylglycerol accumulation in H9c2 cells | AID 651582 | hit rate 0.66% among 230,000 | Nile Red lipid (TAG) fluorescence; cells loaded with 200 µM oleic acid | inhibition, % at 12.5 µM;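 active = pattern-corrected inhibition of lipid staining of at least 50% with the nuclear-stain viability signal not falling by more than 50%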
MPTP block: inhibitors of mitochondrial permeability transition pore. isolated mouse mitochondria, Ca2+ swelling absorbance, 30 min. inhibition, % at 10 µM. hit rate 1.4% among 360,000;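 active = inhibition of 50% or more, scaled per plate between neutral and stimulator controls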
aDG glyco act: increases alpha dystroglycan glycosylation. Pro5-aDG cells, alpha-DG glycosylation AlphaScreen (IIH6); 0% Pro5, 100% B10-LARGE cell signal. activation, % at 10 µM. hit rate 0.22% among 360,000. AID 624168;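 active = activation of at least 8% versus controls, or a plate z-score of at least 8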;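 note: Pro5 are CHO cells carrying HIG-tagged alpha-DG that lacks glycosylation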
aDG glyco conf: confirmation of alpha dystroglycan glycosylation activators; shares compounds with aDG glyco act; Pro5-aDG cells, alpha-DG glycosylation, IIH6 AlphaLISA; scaled to LARGE-overexpressing B10 cells as 100%; activation, % at 10 µM (by protocol); hit rate 17% among 600; AID 651671;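 active = activation of at least 7% in one or more replicates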;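 note: cells exposed to compound for two days before detection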
Numbers stand for hits; n = inactive; x = not tested or not shown. Hits are enriched below; roughly 2.7% of the tested compounds scored in any of these assays.

SMILES | NadD inh | TAG inh | MPTP block | aDG glyco act | aDG glyco conf
CCC(=O)NC(c1ccccc1OC)c1ccc2cccnc2c1O (configuration not stated) | n | x | n | n | x
COc1cc(/C=N/NC(=O)/C(=C\c2ccc([N+](=O)[O-])cc2)NC(=O)c2ccccc2)cc(OC)c1O | n | n | n | n | x
O=C(NCc1cccnc1)c1ccc(-c2cc3ccccc3oc2=O)cc1 | n | x | n | 5.6 | n
O=S(=O)(c1ccccc1)N1CC2CC(Br)C(Br)CC21 (configuration not stated) | n | n | n | n | x
CC(O)(c1cccc(F)c1)c1nc(-c2cccc(C(F)(F)F)c2)cs1 (configuration not stated) | n | n | n | n | x
Cc1cc(C)n(C(C)CC(=O)Nc2ccc3c(c2)OCCO3)n1 (configuration not stated) | n | x | n | n | x
FC(F)(F)c1cccc(Cc2noc(CN3CCC(c4ccncc4)CC3)n2)c1 | n | n | n | 6.1 | n
COc1ccc(OCC(=O)Nc2ccc3oc(-c4ccncc4)nc3c2)cc1 | n | x | n | n | x
CN(CC(=O)Nc1ccc(F)cc1)C(=O)c1cccc(S(=O)(=O)N2CCN(c3ccc(F)cc3)CC2)c1 | n | n | n | n | x
Cc1ccc(S(=O)(=O)/N=C2\C(=O)c3ccccc3C([O-])=C2n2cc[n+](CCC(C)C)c2)cc1 | n | x | n | n | x
CN(Cc1ccc(C(F)(F)F)cc1)C(=O)C1CC(=O)N(Cc2ccco2)C1 (configuration not stated) | n | n | n | n | x
O=C(Nc1ccc(Br)cc1)c1ccc(F)c(S(=O)(=O)N2CCN(c3ccccn3)CC2)c1 | n | n | n | 8.5 | n
CC12CCC(C(NC(=S)NN)C1=O)C2(C)C (configuration not stated) | n | n | n | 27 | n
c1ccc2c(-c3cc(C4CCNCC4)[nH]n3)cccc2c1 | n | n | n | 13.9 | 6.4
Cc1cccc(NC(=O)c2ccc(F)c(S(=O)(=O)NCc3ccco3)c2)c1 | n | x | n | n | x
CC(C)COc1cccc(C(=O)NNC(=O)C2COc3ccccc3O2)c1 (configuration not stated) | n | n | n | 6.2 | n
CCOC(=O)[C@]12CCCC=C1N(Cc1ccc(Cl)cc1Cl)C(=O)[C@H](CC(=O)NCc1ccc(OC)c(OC)c1)C2 | n | x | n | n | x
CCOC(=O)C(=CNc1cc(C)nn1-c1ccc(C)cc1)C(=O)OCC | n | n | n | 4.7 | n
O=c1cc(-c2ccccc2)oc2ccc(O)cc12 | n | n | n | 2.4 | n
CCn1c(C)nc2cc(S(=O)(=O)C(F)(F)C(F)C(F)(F)F)ccc21 (configuration not stated) | n | x | n | 4.4 | n
CC1C(=O)C(C)C(c2cccc(Br)c2)NC1c1cccc(Br)c1 (configuration not stated) | n | x | n | n | x
Cc1cccc(C)c1NC(=O)CSc1nc2[nH]c(=O)cc(O)c2s1 | n | n | n | 18 | n
Cc1cc(C)c(S(=O)(=O)O)c(C)n1 | n | n | n | 6.9 | n
Cc1cc(Br)ccc1OCCCCNC(C)(C)C | n | n | n | 4.3 | 7.2
Cc1onc(-c2ccccc2)c1C(=O)N/N=C/c1ccc([N+](=O)[O-])s1 | n | x | n | 6.0 | n
SMILES | NadD inh | TAG inh | MPTP block | aDG glyco act | aDG glyco conf
Cc1ccn2cc(-c3ccc(O)c(O)c3)nc2c1 | n | x | n | n | x
COc1ccc(-c2oc3ccc(-c4ccc5c(c4)OCO5)cc3c2C#CC2(O)CCCCC2)cc1 | n | n | n | n | x
Cc1ccc(N(CCC#N)C(=O)CSc2nnc3ccccn23)cc1 | n | n | n | n | x
NC(=S)NN=C(c1ccc(Br)cc1)C1CC1 | n | n | n | 5.7 | n
O=C(Cc1cccs1)N/N=C\c1ccc([N+](=O)[O-])s1 | n | n | n | 12.7 | 3.9
O=C(Cc1cccc([N+](=O)[O-])c1)Nc1ccccc1 | n | n | n | n | x
COc1ccc(CNCCC(c2ccccc2)c2ccc3c(c2)OCO3)cc1 (configuration not stated) | n | x | n | 3.9 | n
COc1ccc(C(=O)NCCSc2ccccc2)cc1OC | n | n | n | n | x
CCN(CC)Cc1ccccc1CNC(=O)c1cccc(S(=O)(=O)Nc2ccc3c(c2)OCO3)c1 | n | n | n | n | x
Cc1nnc(NC(=O)C2CCN(S(=O)(=O)c3ccc(F)c(F)c3)CC2)o1 | n | n | n | n | x
CCCC[n+]1ccn(C2=C([O-])c3ccccc3C(=O)/C2=N\S(=O)(=O)c2ccc(Br)cc2)c1 | n | x | n | 10.7 | 13.4
CCc1ccc(OCCCCN(C)Cc2ccccc2)cc1 | n | x | n | 1.8 | n
O=C(Nc1ccc(Cl)c(Cl)c1)c1ccccc1 | n | n | n | n | x
CC(=O)c1sc(NC(=O)CCc2ccccc2)nc1C | n | n | n | n | x
Cc1cn(CC(=O)NCCc2ccccn2)c(=O)[nH]c1=O | n | n | n | n | x
O=C(CCNC(=O)c1ccco1)NCc1ccc(C(=O)O)cc1 | n | n | n | n | x
COc1ccc(OC)c(C(=O)N(C[C@H]2CC[C@@H]([C@@H]3CC[C@H](CO)O3)O2)C(C(=O)NC(C)(C)C)c2ccc(-c3ccccc3)cc2)c1 (some centres not stated) | n | n | n | 5.8 | n
